Results on eight compounds are retold here after PubChem BioAssay.

Experiment [1] relates to Wnt5a (protein binding on small-molecule microarray). The experiment is described as follows: Wnt5a binders on small-molecule microarray, primary screen, biophysical, 635/667 nm fluorescence (AID 1142).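 Further: fluorescence read at 667 nm with signal to noise per printed feature.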 The settings on record: 635 nm fluorescence, higher = more signal.
A short description of experiment [2]: cell viability in Huh7 cells, primary screen, cytotoxicity control for HCV replication inhibitor project, CellTiter-Glo luminescence, basal, 48 h (AID 1143).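 Further: Huh7 hepatoma cells carrying a hepatitis C replication reporter with no stimulus; test concentration not given here.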 The following applies: Huh7 HCV replicon, higher = more signal, called active from +8 up or from −8 down.
A short description of experiment [3]: P. aeruginosa biofilm formation inhibitors, primary screen, PAO1 strain, BacTiter-Glo luminescence, LB-PBS (AID 1144). The settings on record: 12 h, higher = more signal.
Experiment [4] is described as follows: CREB reporter modulators without forskolin, primary screen, cell-based, PC12, CRE-LacZ reporter, unstimulated (AID 1145). The following applies: no forskolin, luminescence, 4.5 h, higher = more signal, called active from +8 up or from −8 down.
Experiment [5] is described as follows: CREB reporter modulators under forskolin, primary screen, cell-based, PC12, CRE-LacZ reporter, forskolin-stimulated (AID 1146).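 Further: PC12 cells with 6xCRE LacZ reporter stimulated by forskolin 10 µM; beta-galactosidase reporter signal reflecting CREB driven transcription.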 The settings on record: luminescence, 4.5 h, higher = more signal, called active from +8 up or from −8 down.
Experiment [6] addresses Streptavidin (Streptomyces avidinii) (UniProt P22629). The experiment is described as follows: streptavidin binders on small-molecule microarray, primary screen, artefact control for SMM compound annotation, biophysical, 635/667 nm fluorescence (AID 1147).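 Further: signal reflects streptavidin binding to arrayed compounds as a control protein.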 The following applies: streptavidin binding, higher = more signal.
The nature of experiment [7]: small-molecule binders of probe aInhba, primary screen, biochemical, small-molecule microarray, 635/667 nm fluorescence (AID 1148).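 Further: score merges 667nm spot fluorescence with signal-to-noise for antibody binding to printed compounds.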 The settings on record: higher = more signal.
Experiment [8] has as its target Torsin-1A (Homo sapiens) (UniProt O14656). The experiment in a line: torsin A binders from cell lysate, primary screen, small-molecule microarray, wild-type, 635/667 nm (AID 1149). The settings on record: COS7 hTOR1A-WT lysate, 635 nm fluorescence, higher = more signal.
The target is the same in experiment [9]. The experiment in a line: small-molecule binders of mutant TOR1A in lysate, primary screen, cell lysate, small-molecule microarray, COS7 lysate, 635/667 nm fluorescence (AID 1150).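 Further: score pools 667 nm emission and signal to noise measuring lysate protein binding.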 The following applies: COS7 hTOR1A mutant lysate, 635 nm fluorescence, higher = more signal.
Experiment [10] has as its system Sonic hedgehog protein (Shh). The experiment is described as follows: small-molecule binders of Shh protein, primary screen, biochemical, small-molecule microarray, 635/667 nm fluorescence (AID 1151).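 Further: Shh protein binding to compounds spotted on small-molecule microarray slides; score combines spot fluorescence intensity with signal-to-noise across triplicate slides.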 The settings on record: small-molecule microarray binding, 635 nm fluorescence; higher = more signal.
A short description of experiment [11]: E. coli DRC41 culture turbidity changes, primary screen, E. coli filamentation inducer project, strain DRC41, OD650, 48 h (AID 1152).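 Further: E. coli MC1000 strain DRC41 lacking acrAB efflux pump and sulA.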 The following applies: E. coli DRC41 (acrAB sulA), higher = more signal, called active from +8 up or from −8 down.
Experiment [12] is described as follows: small-molecule binders of probe aLefty1, primary screen, biochemical, small-molecule microarray, 635/667 nm fluorescence (AID 1153).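 Further: score merges spot fluorescence with signal-to-noise ratio from the scanned slide images.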 The following applies: higher = more signal.
Experiment [13] in a line: PSAC antagonists in infected red cells, primary screen, cell-based, P. falciparum Indochina, OD700, 1 h (AID 1154). The settings on record: P. falciparum Indochina infected RBC osmotic lysis, higher = more signal, called active from +8 up or from −8 down.
The nature of experiment [14]: PSAC antagonists in infected red cells, primary screen, cell-based, P. falciparum Indochina, OD700, 2 h (AID 1155).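 Further: lysis reports solute entry through the parasite surface anion channel PSAC; channel blockers reduce lysis of infected cells.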 The following applies: P. falciparum Indochina infected erythrocytes, osmotic lysis OD700; higher = more signal, called active from +8 up or from −8 down.
A short description of experiment [15]: osmotic lysis modulators in infected erythrocytes, primary screen, PSAC antagonist project, cell-based, P. falciparum Indochina, OD700, 3 h (AID 1156). The following applies: higher = more signal, called active from +8 up or from −8 down.
The nature of experiment [16]: PSAC antagonists in infected red cells, primary screen, cell-based, P. falciparum Indochina, OD700, 18 h (AID 1157). The settings on record: P. falciparum Indochina infected erythrocytes, osmotic lysis OD700, 18 h; higher = more signal, called active from +8 up or from −8 down.
Experiment [17] is described as follows: modulators of S6 phosphorylation in cells, primary screen, cell-based, A549, cytoblot, luminescence, serum-stimulated (AID 1158).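 Further: serum-stimulated A549 lung adenocarcinoma cells; signal is phosphorylated S6 detected by cytoblot immunostaining with HRP secondary.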 The following applies: A549 phospho-S6 cytoblot, 5 h, higher = more signal.
Experiment [18] concerns the target NADPH oxidase 2 (Homo sapiens) (UniProt P04839). The experiment is described as follows: NOX2-dependent H2O2 signal modulators, primary screen, NOX inhibitor project, cell-based, HEK293-NOX2, PMA-stimulated, Amplex Red fluorescence (AID 1159). Further: test concentration not given here. The following applies: 45 min, higher = more signal, called active from +8 up or from −8 down.
The target of experiment [19] is NADPH oxidase 4 (Homo sapiens) (UniProt Q9NPH5). The experiment is described as follows: NOX4-dependent H2O2 signal modulators, primary screen, NOX inhibitor project, cell-based, HEK293-NOX4, tetracycline-induced, Amplex Red fluorescence (AID 1160). The following applies: 45 min, higher = more signal, called active from +8 up or from −8 down.
Sequence of NADPH oxidase 4 (Homo sapiens) (Q9NPH5 whole entry, looked up): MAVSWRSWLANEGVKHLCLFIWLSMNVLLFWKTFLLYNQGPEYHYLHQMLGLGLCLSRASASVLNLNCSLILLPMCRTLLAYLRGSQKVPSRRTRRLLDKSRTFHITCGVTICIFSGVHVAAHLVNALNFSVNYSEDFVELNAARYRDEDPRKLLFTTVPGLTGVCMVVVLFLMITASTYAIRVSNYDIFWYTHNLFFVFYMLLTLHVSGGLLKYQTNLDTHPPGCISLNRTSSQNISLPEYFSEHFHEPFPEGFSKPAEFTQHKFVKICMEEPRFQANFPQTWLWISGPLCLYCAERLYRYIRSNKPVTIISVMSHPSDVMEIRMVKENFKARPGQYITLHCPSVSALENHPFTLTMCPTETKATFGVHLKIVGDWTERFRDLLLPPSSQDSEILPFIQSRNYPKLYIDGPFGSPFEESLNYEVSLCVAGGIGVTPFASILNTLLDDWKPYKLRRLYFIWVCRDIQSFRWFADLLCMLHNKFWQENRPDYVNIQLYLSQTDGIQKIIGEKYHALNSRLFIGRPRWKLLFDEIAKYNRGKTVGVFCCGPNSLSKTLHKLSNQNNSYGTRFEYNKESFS
In experiment [20] the target is NADPH oxidase 5 (Homo sapiens) (UniProt Q96PH1). The experiment is described as follows: NOX5-dependent H2O2 signal modulators, primary screen, NOX inhibitor project, cell-based, HEK293-NOX5, Amplex Red fluorescence (AID 1161). The following applies: HEK293-NOX5, ionomycin, 45 min, higher = more signal.
Sequence of NADPH oxidase 5 (Homo sapiens) (Q96PH1 whole entry, looked up): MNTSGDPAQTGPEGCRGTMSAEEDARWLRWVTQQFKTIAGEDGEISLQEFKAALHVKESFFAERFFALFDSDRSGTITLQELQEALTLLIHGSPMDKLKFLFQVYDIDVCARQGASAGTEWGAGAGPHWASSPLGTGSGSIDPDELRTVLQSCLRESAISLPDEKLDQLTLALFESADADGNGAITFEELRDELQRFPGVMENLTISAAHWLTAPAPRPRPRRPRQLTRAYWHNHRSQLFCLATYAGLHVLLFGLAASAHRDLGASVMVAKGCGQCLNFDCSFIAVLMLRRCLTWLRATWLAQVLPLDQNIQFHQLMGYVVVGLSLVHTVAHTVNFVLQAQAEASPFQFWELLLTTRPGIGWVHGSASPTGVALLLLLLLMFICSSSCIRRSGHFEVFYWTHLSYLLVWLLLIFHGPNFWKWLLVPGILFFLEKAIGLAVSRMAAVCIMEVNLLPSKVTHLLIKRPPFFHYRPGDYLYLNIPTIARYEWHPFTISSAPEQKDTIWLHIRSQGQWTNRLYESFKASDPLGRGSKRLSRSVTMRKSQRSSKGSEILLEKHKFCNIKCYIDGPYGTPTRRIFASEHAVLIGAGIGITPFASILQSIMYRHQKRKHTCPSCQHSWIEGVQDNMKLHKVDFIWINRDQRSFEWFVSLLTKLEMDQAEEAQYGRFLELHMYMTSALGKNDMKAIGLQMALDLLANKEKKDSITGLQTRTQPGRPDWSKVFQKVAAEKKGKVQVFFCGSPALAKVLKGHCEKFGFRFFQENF

Calls of active or inactive are those of the source. Unless noted, how the calls were made is not given here.

Sequence of Torsin-1A (Homo sapiens) (O14656 whole entry, looked up): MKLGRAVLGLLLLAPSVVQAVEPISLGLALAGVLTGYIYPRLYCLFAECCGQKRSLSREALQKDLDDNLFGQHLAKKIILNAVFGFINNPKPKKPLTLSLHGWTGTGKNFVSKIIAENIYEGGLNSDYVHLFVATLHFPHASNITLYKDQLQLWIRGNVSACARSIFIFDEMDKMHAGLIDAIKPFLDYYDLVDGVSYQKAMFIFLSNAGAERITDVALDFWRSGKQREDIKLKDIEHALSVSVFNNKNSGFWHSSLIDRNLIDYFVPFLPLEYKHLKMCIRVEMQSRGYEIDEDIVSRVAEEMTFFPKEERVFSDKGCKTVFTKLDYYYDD
Sequence of NADPH oxidase 2 (Homo sapiens) (P04839 whole entry, looked up): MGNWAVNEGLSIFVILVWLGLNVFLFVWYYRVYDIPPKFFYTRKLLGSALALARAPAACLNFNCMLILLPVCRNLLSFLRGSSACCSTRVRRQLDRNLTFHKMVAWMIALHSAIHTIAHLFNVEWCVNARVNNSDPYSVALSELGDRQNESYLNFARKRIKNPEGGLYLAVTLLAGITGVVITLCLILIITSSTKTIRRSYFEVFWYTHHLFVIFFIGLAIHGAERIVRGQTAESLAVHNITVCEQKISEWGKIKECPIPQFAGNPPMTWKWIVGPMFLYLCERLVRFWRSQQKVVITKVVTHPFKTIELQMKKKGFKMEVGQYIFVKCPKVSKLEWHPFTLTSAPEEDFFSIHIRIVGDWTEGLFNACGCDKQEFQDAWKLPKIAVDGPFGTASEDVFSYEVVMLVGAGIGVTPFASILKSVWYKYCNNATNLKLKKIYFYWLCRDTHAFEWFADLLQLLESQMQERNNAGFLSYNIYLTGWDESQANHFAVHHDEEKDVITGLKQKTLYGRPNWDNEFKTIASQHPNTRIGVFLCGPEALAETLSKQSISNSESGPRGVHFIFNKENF
Sequence of Streptavidin (Streptomyces avidinii) (P22629 whole entry, looked up): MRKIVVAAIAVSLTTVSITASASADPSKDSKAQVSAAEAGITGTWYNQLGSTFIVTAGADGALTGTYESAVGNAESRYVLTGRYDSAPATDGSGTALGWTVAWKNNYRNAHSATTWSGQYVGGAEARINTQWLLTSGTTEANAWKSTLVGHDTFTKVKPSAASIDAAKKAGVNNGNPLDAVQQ

As to `COc1cc(NN2C(C(O)c3cc(OC)c(OC)c(OC)c3)C=CC3C(=O)N(C)C(=O)C32)cc(OC)c1OC` (stereo not given), the composite z-score in [1] is -0.019; in experiment [6], 0.853; in [7], -0.0336; with Torsin-1A (Homo sapiens) [8], 0.434; with Torsin-1A (Homo sapiens) [9], 0.459; in experiment [10], 0.0774. In [12], this compound returned a composite z-score of 0.179. Further, the z-score is -0.0088 (inactive) in [2]; -0.792 (inactive) in [3]; 0.243 (inactive) in [4]; 0.445 (inactive) in experiment [5]; -1.12 (inactive) in experiment [11]; 0.367 (inactive) in experiment [13]. Also, the z-score in [14] was 0.0378 (inactive); in experiment [15], 0.508 (inactive); in experiment [16], 0.853 (inactive); in [17], -0.402; in [18], -1.81 (inactive); in [19], -2.26 (inactive). For the same compound, the z-score in experiment [20] was -2.51.
As for `CCOC(=O)C1=C[C@@H](C(C)C)N(S(=O)(=O)c2ccc(C)cc2)[C@H]1c1ccc(C(F)(F)F)cc1`, the composite z-score was 0.418 in [1]; 0.908 in [6]; -0.12 in [7]; 0.505 with Torsin-1A (Homo sapiens) [8]; 0.682 with Torsin-1A (Homo sapiens) [9]; 0.217 in experiment [10]. In [12], this compound displayed a composite z-score of 0.2. The z-score is -3.82 (inactive) in [2]; 0.803 (inactive) in [3]; 0.939 (inactive) in experiment [4]; -1.13 (inactive) in experiment [5]; -1.58 (inactive) in experiment [11]; 0.172 (inactive) in experiment [13]. The z-score is 0.279 (inactive) in [14]; -0.422 (inactive) in experiment [15]; 0.0209 (inactive) in [16]; -0.696 in experiment [17]; -0.116 (inactive) in experiment [18]; 0.024 (inactive) in experiment [19]. The z-score in experiment [20] turned out to be 0.599.
With `COc1cc(NN2C(C(O)c3ccco3)C=CC3C(=O)N(C)C(=O)C32)cc(OC)c1OC` (stereo not given), the composite z-score came out at 0.259 in [1]; 0.536 in experiment [6]; 0.288 in experiment [7]; 1.27 in the experiment with Torsin-1A (Homo sapiens) [8]; 1.04 in the experiment with Torsin-1A (Homo sapiens) [9]; 0.0765 in experiment [10]. For the same compound, the composite z-score in [12] is 0.429. For the same compound, the z-score in experiment [2] is 1.06 (inactive); in experiment [3], 0.184 (inactive); in experiment [4], 0.815 (inactive); in [5] it was 1.06 (inactive); in experiment [11], -1.82 (inactive); in [13] it was 0.715 (inactive). Moreover, the z-score was 0.959 (inactive) in experiment [14]; 0.214 (inactive) in [15]; 1.1 (inactive) in [16]; -0.808 in experiment [17]; -1.95 (inactive) in experiment [18]; -3.55 (inactive) in experiment [19]. The compound further came in with a z-score in experiment [20] of -2.81.
Regarding `C=C(/C(=C/C[C@H](OC(C)=O)c1ccc(CO)o1)c1cnc2ccccc2c1)C(C)C`, the composite z-score is 0.473 in experiment [1]; 1.44 in [6]; 0.0528 in experiment [7]; 1.27 with Torsin-1A (Homo sapiens) [8]; 0.269 with Torsin-1A (Homo sapiens) [9]; 1.65 in experiment [10]. Moreover, the composite z-score in experiment [12] was 0.215. In addition, the z-score in experiment [2] was 0.27 (inactive); in experiment [3] it was -1.31 (inactive); in experiment [4] it was -0.671 (inactive); in experiment [5], 0.647 (inactive); in [11] it was -0.0554 (inactive); in experiment [13], 3.56 (inactive). Also, the z-score in [14] was 0.625 (inactive); in experiment [15], 0.589 (inactive); in experiment [16] it was 0.0124 (inactive); in [17] it was 0.38; in [18], -0.306 (inactive); in [19], -0.246 (inactive). This compound registered a z-score in experiment [20] of -0.219.
`CC(C)(C)OC(=O)COc1cccc(C(=O)CCN2CCOCC2)c1`: the composite z-score in experiment [1] was -0.143; in [6], -0.081; in experiment [7], 0.034; with Torsin-1A (Homo sapiens) [8] it was -1.01; with Torsin-1A (Homo sapiens) [9] it was -0.646; in [10] it was 0.216. The composite z-score in [12] worked out at 0.265. Moreover, the z-score in [2] was -1.13 (inactive); in experiment [3] it was 2.34 (inactive); in [4], 0.416 (inactive); in [5], 12.2 (active); in experiment [11], 0.922 (inactive); in experiment [13], 6.63 (inactive). Further, the z-score is 1.21 (inactive) in [14]; -0.481 (inactive) in experiment [15]; 0.548 (inactive) in [16]; 0.202 in experiment [17]; -5.78 (inactive) in [18]; 1.09 (inactive) in experiment [19]. For the same compound, in experiment [20], the z-score was 2.12.
Take `CCCNC(=O)[C@@]1(Sc2ccc(C)cc2)CC(=O)N(C2Cc3ccccc3C2)[C@@H]1c1ccc(CO)cc1I`: the composite z-score in experiment [1] is 0.196; in experiment [6], 0.419; in [7], 0.27; with Torsin-1A (Homo sapiens) [8] it was 0.418; in the experiment with Torsin-1A (Homo sapiens) [9], 0.309; in experiment [10], 0.737. In [12], this compound showed a composite z-score of 0.844. For the same compound, the z-score is -0.812 (inactive) in experiment [2]; 0.594 (inactive) in experiment [3]; -0.374 (inactive) in experiment [4]; 1.73 (inactive) in [5]; 0.815 (inactive) in experiment [11]; 9.9 (active) in experiment [13]. The z-score was 2.14 (inactive) in experiment [14]; -0.377 (inactive) in experiment [15]; 0.695 (inactive) in experiment [16]; -0.303 in experiment [17]; 0.716 (inactive) in experiment [18]; -0.892 (inactive) in experiment [19]. The z-score in [20] turned out to be 0.67.
As to `O=C1O[C@@H](c2ccccc2)[C@@H](c2ccccc2)N2[C@@H](c3ccc(O)cc3)[C@]3(C(=O)Nc4ccc(C#CCCO)cc43)[C@@H](C(=O)N3CCN(c4ncccn4)CC3)[C@H]12`, the composite z-score in experiment [1] is 0.409; in [6], -0.704; in experiment [7] it was 0.0214; with Torsin-1A (Homo sapiens) [8], 0.591; with Torsin-1A (Homo sapiens) [9], 0.967; in experiment [10], 2.21. In [12], the composite z-score was 0.348. The z-score in [2] is -1.28 (inactive); in experiment [3], -0.622 (inactive); in experiment [4], -0.554 (inactive); in experiment [5], -0.572 (inactive); in [11] it was 1.81 (inactive); in experiment [13], 1.97 (inactive). The z-score in [14] is 1.01 (inactive); in [15], -0.834 (inactive); in [16], 0.516 (inactive); in experiment [17], -0.138; in experiment [18], 0.941 (inactive); in experiment [19] it was -0.341 (inactive). Also, the z-score in experiment [20] was 0.594.
For the compound `CCCCC[C@H]1OC[C@@]23C=C(Br)[C@@H](CC12)[C@@]1(CO1)C3=O` (stereo not given in full), the composite z-score in experiment [1] was -0.233; in experiment [6], -0.619; in [7], -0.128; in the experiment with Torsin-1A (Homo sapiens) [8] it was -0.695; with Torsin-1A (Homo sapiens) [9] it was -0.424; in experiment [10], 0.647. This compound displayed a composite z-score in experiment [12] of -0.294. Moreover, the z-score in [2] is -0.473 (inactive); in [3], 0.931 (inactive); in experiment [4], 0.495 (inactive); in experiment [5], 0.289 (inactive); in experiment [11], -1.12 (inactive); in experiment [13], 1.66 (inactive). In addition, the z-score in [14] was 0.533 (inactive); in experiment [15], 0.487 (inactive); in [16], 0.184 (inactive); in experiment [17], -0.446; in [18] it was -0.459 (inactive); in experiment [19], 0.438 (inactive). For the same compound, the z-score in experiment [20] stood at 0.134.
